Screening data deposited in PubChem by National Center for Advancing Translational Sciences (NCATS).
DRD3 agonist – qHTS of D3 Dopamine Receptor Agonist: qHTS; D3R DiscoveRx beta-arrestin cells, luminescence, 90 min; D(3) dopamine receptor (Homo sapiens), P35462; max activation, %; 0.58% of 410,000 active; in the data active = max activation above about 30%; also: 0% is about no effect
Target sequence (P35462 whole entry, looked up): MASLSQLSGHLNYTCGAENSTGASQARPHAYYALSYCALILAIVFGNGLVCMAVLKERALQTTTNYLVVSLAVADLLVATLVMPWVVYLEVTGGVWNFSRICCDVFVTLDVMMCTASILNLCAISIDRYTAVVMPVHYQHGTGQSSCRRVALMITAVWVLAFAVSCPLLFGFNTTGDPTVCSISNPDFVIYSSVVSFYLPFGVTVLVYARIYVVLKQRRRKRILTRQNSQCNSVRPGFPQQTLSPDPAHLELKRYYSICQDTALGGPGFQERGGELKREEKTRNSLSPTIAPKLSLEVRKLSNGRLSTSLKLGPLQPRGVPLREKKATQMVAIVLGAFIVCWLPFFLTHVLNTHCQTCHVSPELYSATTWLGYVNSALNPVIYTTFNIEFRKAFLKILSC
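Cells at 1500/well, incubated overnight, then treated with pinned compounds (dopamine as control) for 90 min at 37 degrees C. DiscoveRx reagent added for 30 - 60 minutes at room temperature; luminescence read.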
D1 antagonist – Antagonist of Human D 1 Dopamine Receptor: qHTS; 3.2% of 360,000 active; AID 504652, 2011; activity change, negative = inhibition, % at 10 µM; HEK293 TREx D1 cells, calcium flux, dopamine EC80; active compounds read low; D(1A) dopamine receptor (Homo sapiens), P21728; in the data active = activity change below about -30%; also: % is scaled to controls: 0 for no effect and ±100 for the full control effect
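HEK293 T-REx cells expressing inducible, force-coupled D1 receptor; no-wash Ca dye, 30–90 min RT. Cmpd → 180 s read at 1 Hz → EC80 DA → 180 s read.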
D3 antag – qHTS of D3 Dopamine Receptor Antagonist: qHTS; D(3) dopamine receptor (Homo sapiens), P35462; D3R cells, DiscoveRx beta-arrestin luminescence, antagonist mode; active compounds read low; max response, negative = inhibition, %; 2.5% of 360,000 active; AID 652054, 2013; in the data active = max response below about -50%; also: % is scaled to controls: 0 for no effect and ±100 for the full control effect
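Cells plated overnight at 1500 cells/well, then exposed to library compounds with dopamine controls for 90 minutes at 37 degrees C. DiscoveRx reagent added for 30–60 minutes at room temperature; luminescence read, quantitative HTS format.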
D1 ag – Allosteric Agonists of the Human D1 Dopamine Receptor: qHTS | HEK293 T-REx D1 cells, calcium flux, agonist mode | 1% of 360,000 active | activation, % at 2 µM; in the data active = activation above about 30%; also: 0% is about no effect
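Agonism was scored from calcium flux recorded over 180 s (1 read/s) after pintool compound addition, following a 10-cycle baseline. Cells were inducible force-coupled HEK293 TREx D1, plated overnight at 30 C and loaded with no-wash calcium dye.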
D1 potentiator – Potentiators of Human D1 Dopamine Receptor: qHTS; 0.036% of 360,000 active; HEK293 TREx D1 cells, calcium flux, dopamine EC20 potentiation; potentiation, % at 10 µM; in the data active = potentiation above about 30%; also: 0% is about no effect
Numbers without * were called inactive; / = no result shown; ! = a repeat was not active. A selection: hits, their analogues and other compounds. The true share with any hit is near 6.1%.

SMILES	DRD3 agonist	D1 antagonist	D3 antag	D1 ag	D1 potentiator
Cc1cccc(CN2CCN(c3ncccn3)CC2)c1	8	-20	-25	-2	-3
CCOCCCn1cc(C(=O)c2cc(Br)ccc2O)cc(C#N)c1=O	-15	-36*	-19	21	-10
Cc1ccc(-c2noc(CCC(=O)NCC3CCN(Cc4cccc(C)c4)CC3)n2)cc1	-4	-24	5	51*	-10
Cc1ccc(NC(=O)c2ccc(Br)o2)c([N+](=O)[O-])c1	1	/	-14	/	/
O=C(NCCCn1ccnc1)c1ccc2ccccc2c1	-3	-37*	10	3	-7
N#Cc1ccc(NC(=O)COCc2cc(-c3ccc4c(c3)OCO4)on2)cc1	9	-40*	/	5	-2
O=C(COc1ccc(Cl)cc1)Nc1sc2c(c1C(=O)Nc1cccc(Cl)c1)CCCC2	3	-5	/	0	1
CCn1c(N2CCN(S(=O)(=O)c3ccc(Cl)cc3)CC2)nc2ccccc21	44*	18	13	20	-3
Clc1ccc(OCCOCCN2CCc3ccccc3C2)c(Cl)c1	-33	-2	-74*	1	-10
Cc1ccc(Cl)cc1NS(=O)(=O)c1ccc(-n2cccn2)cc1	-8	-30*	1	13	-10
Cc1n[nH]c(C)c1Sc1ccccc1[N+](=O)[O-]	2	11	13	2	-4
CC1(C)CC(NC(=O)Cc2ccccc2)CC(C)(C)N1	-4	11	-24	0	-25
CC(C)(C)c1ccc(NC(=O)c2ccsc2)cc1	-2	-31*	-5	-1	-4
O=S(=O)(c1ccc(-c2ccon2)s1)N1CCN(c2ccccn2)CC1	-2	-21	4	7	-6
NS(=O)(=O)c1ccc(NC(=O)CSc2nc3ccccc3[nH]2)cc1	2	-84*	10	3	-15
COc1ccc(Nc2cc(C)nc(-n3nc(C)cc3C)n2)cc1Cl	-26	-34*	/	4	0
O=C(c1cccc(S(=O)(=O)N2CCCCCC2)c1)N1CCN(c2ccccc2F)CC1	-1	8	-2	2	6
CCOC(=O)c1c(C)oc2c1c(C=NCCO)c(O)c1ccccc12	1	-41*	-22	4	-4
CCCOc1ccc(C(=O)CCC(=O)OCC(=O)Nc2ccc(OCC)cc2)cc1	/	-2	/	7	-6
COc1ccccc1C(=O)COC(=O)CCN=C1NS(=O)(=O)c2ccccc21	1	-6	8	1	-9
COCCN(Cc1ccccc1)C(=O)c1ccc(C(=O)c2ccccc2)cc1	2	-1	-6	2	-8
Cc1ccc(OCC(=O)NCC2(N(C)C)CCCCC2)cc1C	-10	-12	/	2	0
O=C(COC(=O)c1cccc(C(F)(F)F)c1)NCc1ccccc1	2	-8	12	4	-6
NS(=O)(=O)c1ccc(N2N=C(c3ccccc3)CC2c2cccc(Br)c2)cc1 (centres undefined)	47*	/	21	/	/
CC1=C(C(=O)OCc2ccccc2)C(c2cccc(Cl)c2Cl)NC(=O)N1CCCCCC(=O)O (centres undefined)	0	-33*	17	2	0
SMILES	DRD3 agonist	D1 antagonist	D3 antag	D1 ag	D1 potentiator
Cc1cc(N2CCCC2)nc2ccc(NC(=S)NCCCN3CCC(C)CC3)cc12	-23	5	-66*	8	-3
Cc1ccc(-c2onc3ccc(C4OCCO4)cc23)cc1	3	2	15	2	-6
Cc1ccc(CN2C(=O)C(=O)c3cc(Br)cc(C)c32)cc1	-19	-49*	/	28	-4
CCCS(=O)(=O)N1CCN=C1SCc1cccc(C)c1	-3	-30*	8	5	-1
Cc1noc(C)c1S(=O)(=O)Nc1ccc(C(=O)N2CCN(c3ccc(Cl)cc3)CC2)cc1	4	-36*	27	20	-7
Cc1cc2c(C)cc(=O)oc2c2c1NCCC2	8	-3	3	3	-4
Fc1ccc(N2CCN(Cc3nnc(-c4ccccc4Cl)o3)CC2)cc1	2	-19	/	5	0
COc1ccc(C(=O)NNC(=S)NC(=O)c2ccco2)cc1	2	-7	-58*	8	5
COCC(=O)N1CCCC(C(=O)c2ccc3c4c(cccc24)CC3)C1 (centres undefined)	-7	11	14	-1	-4
c1cc2[nH]snc2c2nc(C3CC3)nc12	34*	5	24	-1	-6
Cc1oc(-c2cc(F)ccc2F)nc1CN1CCCN(C(=O)c2ccco2)CC1	-16	0	-81*	0	6
O=C(COc1ccc(Nc2ccccc2)cc1)OCC(=O)N1CCCCC1	-1	-37*	0	11	-3
Cc1ccc(-n2c(C)c(C)c3c(NCCN(C)C)ncnc32)cc1	4	-38*	10	0	-10
CCCCOC(=O)c1ccc(Nc2ncnc3c2cnn3-c2cccc(C)c2)cc1	-9	-3	/	-2	0
O=C(c1cccc(S(=O)(=O)N2CCOCC2)c1)N(Cc1ccco1)Cc1cccs1	-1	-56*	-9	8	-3
CCOc1ccc(N=C(C)Nc2ccc(OCC)cc2)cc1	-8	/	/	/	/
O=C(Nc1cccnc1)C1Cc2c(-c3cccc(F)c3)ccnc2O1 (centres undefined)	-4	/	13	/	/
CCOC(=O)C1CCCN(S(=O)(=O)Cc2ccccc2Cl)C1 (centres undefined)	-2	-31*	-24	2	-8
O=C(Cn1nnc(-c2ccccc2-n2cnnn2)n1)NCc1ccccc1	-3	-8	-109*	4	-4
COc1ccc(NC(=S)Nc2ccc3nsnc3c2)cc1	-39	0	-61*	7	-2
S=c1[nH]nc(-c2ccncc2)n1Cc1ccco1	-3	-19	7	2	-7
CCOc1ccc(NC(=O)CSc2ccc3nnc(-c4ccccn4)n3n2)cc1	0	5	23	0	-4
Cc1ccc2c(CC(=O)Nc3nnc(C(C)C)s3)coc2c1C	-15	16	/	-1	-1
CN(C(=O)CSc1nc2ncccc2o1)c1ccc(F)cc1	-4	7	/	1	-1
CC(C)S(=O)(=O)c1csc(C(=O)Nc2ccc(F)cc2)c1N	-23	-56*	-11	1	-18
C=CCc1cccc2cc(C(=O)Nc3cccc(Cl)c3)c(=O)oc12	4	9	/	-1	-2
